Compound activity from PubChem BioAssay.
Pf apPOL block: Pf-apPOL inhibitors, biochemical, fluorescence | 210,000 tested, 0.25% active | inhibition, % at 10 µM | Plasmodium falciparum apicoplast DNA polymerase (apPOL) | Recombinant Pf-apPOL, molecular beacon fluorescence, 1.5 h | AID 1794808, 2022
mHTT CaM bind: mutant huntingtin-calmodulin interaction inhibitors – biochemical, AlphaScreen, primary screen | P42858 | AlphaScreen His-mHTT/GST-CaM binding, luminescence | inhibition, % at 15 µM | 190,000 tested, 3.6% active | AID 1671202, 2021;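 also: 0% = both proteins with DMSO and 100% = one protein alone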
An asterisk follows results filed as active; . = no result shown. In the library only some 3.5% were active in any assay of this set; here they are far more common. Rule as the data show it: active = inhibition above about 50%; inactive = the rest.

SMILES	Pf apPOL block	mHTT CaM bind
N#C/C(=C\c1ccc(-c2cc(Cl)cc(Cl)c2)o1)c1nn(CCO)c(N)c1C#N	-5	58*
CCSc1nnc2n1CCN2c1ccc(F)cc1	-3	-2
C#CC(C)(C)OC(=O)C1C2C=CC(C2)C1C(=O)OCC(=C)Cl (stereo unspecified)	.	-5
COc1ccc(S(=O)(=O)N(CC(=O)NCc2ccccn2)c2ccc(C)cc2)cc1	-3	30
Cc1ccc(C2(O)NC(S)=C(C#N)C(c3ccc(F)cc3)C2[n+]2ccccc2)cc1 (stereo unspecified)	0	82*
COC(=O)C(C)Oc1cc(C)cc2oc(=O)cc(-c3ccccc3)c12 (stereo unspecified)	-4	-7
CC(=O)Oc1ccc2c(=O)c(Oc3ccccc3Br)c(C(F)(F)F)oc2c1	0	52*
O=C(NC1C2CC3CC(C2)CC1C3)c1ccccn1 (stereo unspecified)	2	-11
COc1ccc(/C=C2\C=C(c3ccccc3)N(c3ccc(O)cc3)C2=O)cc1	2	59*
COCCNC(=O)C1Cc2ccccc2N2CCN(c3cccc(Cl)c3)CC12 (stereo unspecified)	2	57*
CC(C)OCCCNC(=O)C1(C)CCC(=O)N1Cc1cccs1 (stereo unspecified)	0	-7
CCN(CC)C(=O)N1CCOCC1	.	-5
Cc1cccc(NC(=O)c2ccc(S(=O)(=O)N3CCc4ccccc4C3)cc2)n1	-1	8
N#CC1=C(N)N(c2ccccc2)C2=C(C(=O)CCC2)C1c1ccsc1 (stereo unspecified)	-6	0
O=c1[nH]c(SCc2ccccc2)nc2c1CN(Cc1ccccc1)CC2	0	-5
O=C(c1cc2cn(C3CC3)cc2s1)N1CCN(C2CCCCC2)CC1	0	55*
N=C1S/C(=C\c2ccc(-c3ccc(Cl)c(C(=O)O)c3)o2)C(=O)N1c1nccs1	7	99*
COc1ccc(C(CCN2CCCC2)c2c(OC)cc(OC)c3c(-c4ccccc4)cc(=O)oc23)cc1 (stereo unspecified)	-12	98*
O=C(CS(=O)(=O)Cc1ccccc1)Nc1nc(-c2cc3ccccc3o2)cs1	-6	1
CC(C)CC(C(O)=C(C#N)c1nc2ccccc2[nH]1)N1C(=O)c2ccccc2C1=O (stereo unspecified)	-4	92*
CCCn1c(=O)c(N2CCN(C(=O)CC)CC2)nc2ccccc21	-4	-6
CCn1cnnc1C1CCCCN1S(=O)(=O)c1ccccc1F (stereo unspecified)	-8	-4
c1ccc2c(CCc3ccncc3)c[nH]c2c1	6	5
CC(C)(C)N=C1Nc2ccccc2NC12CCCN(C(=O)COc1ccc(F)c(F)c1)C2 (stereo unspecified)	8	100*
O=C1C=CC(=O)N1c1cc(Sc2ccc(F)cc2)cc([N+](=O)[O-])c1	5	85*
CCOc1ccc(N/C=C/C(=O)c2cccs2)c([N+](=O)[O-])c1	-5	38
COc1ccc(Nc2nc(-c3ccccn3)cs2)cc1	-5	99*
